Results as given in PubChem BioAssay AID1159580 (chemical genetic matrix, 2015).
Several values for one entry are separate records, joined by “and”; a condition that tells them apart may be missing. Equal entries are not always repeated. In all, about 5,500 compounds went through this assay and about 2,000 (36%) were called active. Roughly 18% stayed inconclusive and do not appear here. Rule as the data show it: active = normalized growth mostly below about 0.91 (no sharp cut-off); inconclusive = no clear call, values can overlap the other calls; inactive = mostly above about 0.92. Some of the results follow.

Experiment: chemical genetic growth profiling, strain panel (AID 1159580);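 also: tested at 20 µM; growth read once vehicle control cultures reached saturation at 30 °C; 1 = growth at the plate median or of vehicle wells; lower values mean less growth of the strain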
Details: S. cerevisiae deletion strains, growth OD

Measured: normalized growth

C[C@@H]1CC[C@@]23CCC4(C)[C@@](C=CC5[C@@]6(C)CCC(=O)C(C)(C)C6CC[C@]54C)(OC2=O)C3[C@H]1C (stereo not given in full)
inactive: locus YAL013W, strain DEP1, stronger effect = lower value 1.03 | locus YAL021C, strain ccr4, stronger effect = lower value 0.998 | locus YAL026C, strain drs2, stronger effect = lower value 1.01 | locus YAL030W, strain snc1, stronger effect = lower value 0.998 | locus YBL061C, strain skt5, stronger effect = lower value 0.994 | locus YBR009C, strain hhf1, stronger effect = lower value 1.02 | locus YBR021W, strain FUR4, stronger effect = lower value 1.01 | locus YBR023C, strain chs3, stronger effect = lower value 1 | locus YBR171W, strain sec66, stronger effect = lower value 0.99 | locus YBR229C, strain ROT2, stronger effect = lower value 1.02 | locus YBR231C, strain swc5, stronger effect = lower value 1.01 | locus YBR279W, strain paf1, stronger effect = lower value 0.99 | locus YCL011C, strain gbp2, stronger effect = lower value 1.02 | locus YCL016C, strain dcc1, stronger effect = lower value 0.981 | locus YCL029C, strain bik1, stronger effect = lower value 1.03 | locus YCL061C, strain MRC1, stronger effect = lower value 1.01 | locus YCL069W, strain vba3, stronger effect = lower value 0.997 | locus YCR088W, strain abp1, stronger effect = lower value 0.992 | locus YDL005C, strain med2, stronger effect = lower value 1 | locus YDL035C, strain GPR1, stronger effect = lower value 1.02 | locus YDL040C, strain nat1, stronger effect = lower value 0.997 | locus YDL074C, strain BRE1, stronger effect = lower value 1.01 | locus YDL101C, strain DUN1, stronger effect = lower value 1.03 | locus YDL185W, strain tfp1, stronger effect = lower value 0.989 | locus YDL192W, strain arf1, stronger effect = lower value 1.01 | locus YDR001C, strain nth1, stronger effect = lower value 0.987 | locus YDR069C, strain doa4, stronger effect = lower value 1 | locus YDR101C, strain arx1, stronger effect = lower value 1.01 | locus YDR137W, strain rgp1, stronger effect = lower value 1.04 | locus YDR150W, strain NUM1, stronger effect = lower value 1.02 | locus YDR159W, strain sac3, stronger effect = lower value 1 | locus YDR162C, strain NBP2, stronger effect = lower value 1.04 | locus YDR195W, strain ref2 0.957 | locus YDR297W, strain sur2, stronger effect = lower value 1.02 | locus YDR318W, strain mcm21, stronger effect = lower value 1.04 | locus YDR334W, strain swr1, stronger effect = lower value 0.998 | locus YDR335W, strain msn5, stronger effect = lower value 1 | locus YDR388W, stronger effect = lower value 1 | locus YDR392W, strain spt3, stronger effect = lower value 1.01 | locus YDR502C, strain sam2, stronger effect = lower value 1.02 | locus YEL003W, strain gim4, stronger effect = lower value 1.01 | locus YEL037C, strain rad23, stronger effect = lower value 1.01 | locus YEL061C, strain CIN8 (second series), stronger effect = lower value 0.99 | locus YEL061C, strain CIN8, stronger effect = lower value 1.02 | locus YER015W, strain faa2, stronger effect = lower value 1.01 | locus YER016W, strain bim1, stronger effect = lower value 0.993 | locus YER110C, stronger effect = lower value 1.01 | locus YER111C, strain swi4, stronger effect = lower value 0.995 | locus YER155C, strain BEM2 (second series), stronger effect = lower value 1.01 | locus YER155C, strain BEM2, stronger effect = lower value 1.02 | locus YER167W, strain BCK2, stronger effect = lower value 1.01 | locus YFR010W, strain ubp6, stronger effect = lower value 1.02 | locus YGL078C, strain dbp3, stronger effect = lower value 1.01 | locus YGL086W, strain mad1, stronger effect = lower value 1 | locus YGL167C, strain pmr1, stronger effect = lower value 0.994 | locus YGL173C, strain kem1, stronger effect = lower value 1.01 | locus YGL227W, strain vid30, stronger effect = lower value 0.983 | locus YGL240W, strain doc1, stronger effect = lower value 1.03 | locus YGL248W, strain PDE1, stronger effect = lower value 1.02 | locus YGL253W, strain hxk2, stronger effect = lower value 1 | locus YGR135W, strain pre9, stronger effect = lower value 1 | locus YGR229C, strain SMI1, stronger effect = lower value 1.02 | locus YGR252W, strain gcn5, stronger effect = lower value 1.02 | locus YHR013C, strain ard1, stronger effect = lower value 0.986 | locus YHR027C, strain rpn1, stronger effect = lower value 1.01 | locus YHR030C, strain SLT2, stronger effect = lower value 1.02 and 0.996 | locus YHR079C, strain IRE1 (second series), stronger effect = lower value 1.02 | locus YHR079C, strain IRE1, stronger effect = lower value 1.01 | locus YHR129C, strain ARP1, stronger effect = lower value 1.02 | locus YHR142W, strain chs7, stronger effect = lower value 0.97 | locus YHR200W, strain rpn10, stronger effect = lower value 1.02 | locus YIL066C, strain RNR3, stronger effect = lower value 1.03 | locus YIL073C, strain SPO22, stronger effect = lower value 1 | locus YIL125W, strain kgd1, stronger effect = lower value 0.992 | locus YIR030C, strain dcg1, stronger effect = lower value 1.04 | locus YJL092W, strain hpr5, stronger effect = lower value 0.989 | locus YJL095W, strain BCK1 (second series), stronger effect = lower value 1 | locus YJL095W, strain BCK1, stronger effect = lower value 1.04 and 0.991 | locus YJL115W, strain asf1, stronger effect = lower value 0.993 | locus YJL129C, strain trk1, stronger effect = lower value 0.98 | locus YJL134W, strain LCB3, stronger effect = lower value 1.01 | locus YJL154C, strain vps35, stronger effect = lower value 0.981 | locus YJL164C, strain tpk1, stronger effect = lower value 1.01 | locus YJL166W, strain qcr8, stronger effect = lower value 1.01 | locus YJL168C, strain set2, stronger effect = lower value 1.01 | locus YJL187C, strain SWE1 (second series), stronger effect = lower value 1.03 | locus YJL187C, strain SWE1, stronger effect = lower value 0.993 | locus YJR043C, strain POL32, stronger effect = lower value 1.02 | locus YJR066W, strain TOR1, stronger effect = lower value 0.953 | locus YKL009W, strain mrt4, stronger effect = lower value 1.01 | locus YKL068W, stronger effect = lower value 1.02 | locus YKL085W, strain MDH1 (second series), stronger effect = lower value 1 | locus YKL085W, strain MDH1, stronger effect = lower value 1 | locus YKL160W, strain elf1, stronger effect = lower value 0.999 | locus YKR001C, strain vps1, stronger effect = lower value 0.977 | locus YKR026C, strain gcn3, stronger effect = lower value 1 | locus YKR091W, strain srl3, stronger effect = lower value 0.994 | locus YLL001W, strain dnm1, stronger effect = lower value 0.982 | locus YLL026W, stronger effect = lower value 1 | locus YLL041C, strain sdh2, stronger effect = lower value 1 | locus YLR027C, strain aat2, stronger effect = lower value 1.02 | locus YLR039C, strain RIC1, stronger effect = lower value 1.05 | locus YLR058C, strain SHM2, stronger effect = lower value 1.02 | locus YLR102C, strain apc9, stronger effect = lower value 1.01 | locus YLR113W, strain HOG1, stronger effect = lower value 1 | locus YLR221C, strain rsa3, stronger effect = lower value 0.988 | locus YLR258W, strain gsy2, stronger effect = lower value 1.01 | locus YLR262C, strain YPT6 (second series), stronger effect = lower value 1.02 | locus YLR262C, strain YPT6, stronger effect = lower value 1.07 | locus YLR268W, strain sec22, stronger effect = lower value 0.995 | locus YLR320W, strain mms22, stronger effect = lower value 1 | locus YLR330W, strain CHS5, stronger effect = lower value 1.02 | locus YLR342W, strain FKS1 (second series), stronger effect = lower value 1.01 | locus YLR342W, strain FKS1, stronger effect = lower value 1.01 | locus YLR357W, strain rsc2, stronger effect = lower value 0.991 | locus YLR370C, strain arc18, stronger effect = lower value 0.996 | locus YLR384C, strain iki3, stronger effect = lower value 0.989 | locus YLR418C, strain cdc73, stronger effect = lower value 1.01 | locus YML016C, strain PPZ1, stronger effect = lower value 1.02 | locus YML032C, strain rad52, stronger effect = lower value 1.04 | locus YML120C, strain ndi1, stronger effect = lower value 0.994 | locus YML124C, strain tub3, stronger effect = lower value 1.02 | locus YMR058W, strain fet3, stronger effect = lower value 1.01 | locus YMR078C, strain ctf18, stronger effect = lower value 1.09 | locus YMR125W, strain sto1, stronger effect = lower value 0.978 | locus YMR129W, stronger effect = lower value 0.99 | locus YMR205C, strain PFK2, stronger effect = lower value 0.983 | locus YMR223W, strain ubp8, stronger effect = lower value 1.04 | locus YMR231W, strain pep5, stronger effect = lower value 0.993 | locus YMR307W, strain GAS1, stronger effect = lower value 1.06 | locus YNL067W, strain RPL9B, stronger effect = lower value 1.02 | locus YNL071W, strain lat1, stronger effect = lower value 1.01 | locus YNL153C, strain GIM3, stronger effect = lower value 1.03 | locus YNL183C, strain NPR1, stronger effect = lower value 0.964 | locus YNL209W, strain ssb2, stronger effect = lower value 0.988 | locus YNL233W, strain BNI4, stronger effect = lower value 1.03 | locus YNL248C, strain rpa49, stronger effect = lower value 1.02 | locus YNL250W, strain rad50, stronger effect = lower value 1 | locus YNL271C, strain bni1, stronger effect = lower value 1.01 | locus YNL298W, strain CLA4, stronger effect = lower value 1.01 | locus YNL307C, strain MCK1, stronger effect = lower value 1.02 | locus YNL322C, strain KRE1 (second series), stronger effect = lower value 1 | locus YNL322C, strain KRE1, stronger effect = lower value 1.01 | locus YNR049C, strain mso1, stronger effect = lower value 0.994 | locus YNR052C, strain pop2, stronger effect = lower value 1.02 | locus YOL006C, strain TOP1, stronger effect = lower value 1 | locus YOL012C, strain htz1 1.03 | locus YOL147C, strain pex11, stronger effect = lower value 1.01 | locus YOR001W, strain rrp6, stronger effect = lower value 1.02 | locus YOR061W, strain CKA2, stronger effect = lower value 1.01 | locus YOR069W, strain VPS5, stronger effect = lower value 1.01 | locus YOR070C, strain gyp1, stronger effect = lower value 0.995 | locus YOR080W, strain dia2, stronger effect = lower value 0.996 | locus YOR083W, strain WHI5, stronger effect = lower value 1.01 | locus YOR106W, strain vam3, stronger effect = lower value 1 | locus YOR136W, strain idh2, stronger effect = lower value 1.01 | locus YOR144C, strain elg1, stronger effect = lower value 1.02 | locus YOR184W, strain ser1, stronger effect = lower value 1.01 | locus YOR231W, strain MKK1, stronger effect = lower value 1.01 | locus YOR265W, strain rbl2, stronger effect = lower value 1.01 | locus YOR270C, strain vph1, stronger effect = lower value 1.03 | locus YOR290C, strain snf2, stronger effect = lower value 0.97 | locus YOR316C, strain cot1, stronger effect = lower value 1.03 | locus YPL051W, strain arl3, stronger effect = lower value 1.04 | locus YPL078C, strain atp4, stronger effect = lower value 1.01 | locus YPL106C, strain sse1, stronger effect = lower value 1.01 | locus YPL240C, strain hsp82, stronger effect = lower value 0.996 | locus YPL256C, strain CLN2, stronger effect = lower value 0.987 | locus YPR119W, strain clb2, stronger effect = lower value 1.02 | locus YPR141C, strain kar3, stronger effect = lower value 1.04 | locus YPR163C, strain tif3, stronger effect = lower value 1.01 | locus YPR167C, strain met16, stronger effect = lower value 1.01 | strain wtn01, stronger effect = lower value 0.995
active: locus YHR094C, strain hxt1, stronger effect = lower value 1.11 [resistant] | locus YLR371W, strain rom2, stronger effect = lower value 1.1 [resistant]
